Compounds with a hit are over-represented: about 2.3% of the library has one in this group of screens.
M1 antag: blocks human M1 muscarinic receptor. P11229. CHO-K1 hM1, Fluo-8 calcium fluorescence, ACh EC80 antagonist. inhibition, % at 3 µM. 360,000 compounds, 1.3% hits. AID 588852;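 active = percent inhibition above its own plate's cutoff, namely the mean of that plate's compound wells plus 3 SD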;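 also: peak over basal fluorescence ratio during 140 s after agonist addition; 0% = ACh EC80 plus DMSO and 100% = DMSO alone without agonist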
Target sequence (P11229 whole entry, looked up): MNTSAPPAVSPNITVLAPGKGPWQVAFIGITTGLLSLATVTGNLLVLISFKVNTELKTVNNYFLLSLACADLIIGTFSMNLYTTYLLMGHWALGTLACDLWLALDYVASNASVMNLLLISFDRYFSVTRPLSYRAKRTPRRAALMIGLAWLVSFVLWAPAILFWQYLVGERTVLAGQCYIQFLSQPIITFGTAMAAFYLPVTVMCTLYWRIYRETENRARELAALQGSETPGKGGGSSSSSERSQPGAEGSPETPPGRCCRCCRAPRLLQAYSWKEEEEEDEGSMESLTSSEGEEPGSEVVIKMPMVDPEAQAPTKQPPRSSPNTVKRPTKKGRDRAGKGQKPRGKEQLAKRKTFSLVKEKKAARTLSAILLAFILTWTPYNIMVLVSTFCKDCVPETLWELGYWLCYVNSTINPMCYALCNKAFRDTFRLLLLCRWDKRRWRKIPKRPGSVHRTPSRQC
CHRM1 agonist: human M1 muscarinic receptor agonism. CHO-K1 hM1, Fluo-8 calcium fluorescence, agonist mode; 0% DMSO, 100% acetylcholine EC100. activation, % at 3 µM. 360,000 compounds, 0.33% hits. AID 588814;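 active = activation above the run's mean compound activation plus 3 SD, cut at about 16% in these data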;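 also: peak over basal fluorescence ratio within a 140 s kinetic read after compound addition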
M1 ag parental: M1 agonist counterscreen hit in parental CHO-K1 cells; AID 602248; activation, % at 3 µM; Fluo-8 calcium fluorescence; scaled to maximal ATP response, vehicle zero; 360,000 compounds, 0.48% hits; in the data active = activation above about 15%;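 also: untransfected CHO-K1 host cells lacking M1 receptor as counterscreen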
CHO-K1 Ca antag: M1 antagonist counterscreen hit in parental CHO-K1 cells. ATP-induced calcium, Fluo-8 fluorescence. AID 602250. inhibition, % at 3 µM. 360,000 compounds, 0.6% hits;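 active = inhibition above a per-plate cutoff, the plate's mean sample inhibition plus 3 SD, cut at about 24% in these data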;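 also: 0% = DMSO plus EC80 ATP and 100% = DMSO alone without ATP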
CHO-K1 Ca PAM: M1 PAM counterscreen hit in parental CHO-K1 cells. ATP EC20, Fluo-8 calcium fluorescence; 0% at ATP EC20, 100% at ATP max. activation, % at 3 µM. 360,000 compounds, 0.02% hits. AID 602247;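 active = activation above the run cutoff, the mean activation of all test compounds plus 3 SD, cut at about 40% in these data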;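 also: peak over basal fluorescence ratio in a 140 s read after ATP addition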
M1 PAM: potentiates human M1 receptor response to acetylcholine. activation, % at 3 µM. 360,000 compounds, 0.088% hits. CHO-K1 hM1, Fluo-8 calcium fluorescence, ACh EC20; 0% = ACh EC20, 100% = maximal ACh; in the data active = activation above about 19%, passing the limit was not always enough
An asterisk follows results filed as active; . = no result shown.

SMILES	M1 antag	CHRM1 agonist	M1 ag parental	CHO-K1 Ca antag	CHO-K1 Ca PAM	M1 PAM
Cn1c(=O)c2c(nc(NCc3ccco3)n2C)n(C)c1=O	-8.9	-6.4	0.3	6.2	-2.9	3.2
CCCCC(=O)NC(=S)NNC(=O)c1ccc(OC)cc1	9.3	11.0	31.3*	-0.1	-1.8	-2.6
Cn1c(=O)c2c(nc(NCc3ccco3)n2C/C=C/c2ccccc2)n(C)c1=O	31.8*	-0.3	2.0	-3.2	14.9	-10.1
Cc1cccc(NNC(=S)Nc2ccccc2)c1	2.2	-3.4	-0.6	24.6*	-11.4	7.5
C/C=C(\C)C(=O)NCCN1C2=NC[C@H](C)N2C[C@@H]1Cc1ccc(OC)cc1	5.0	-13.6	0.0	-6.1	0.9	-9.0
COCCN(C(=O)COC(=O)c1ccccc1Oc1ccccc1)c1c(N)n(Cc2ccccc2)c(=O)[nH]c1=O	-15.2	-2.2	0.7	-6.8	8.6	17.9
OC(c1ccccc1)C(NCCNCc1ccccc1)c1ccccc1 (stereo not given)	38.3*	-9.4	1.4	-3.1	4.0	-24.3
CC(Sc1nncs1)C(=O)Nc1ccc2c(c1)OCCO2 (stereo not given)	-4.2	-1.7	-0.3	24.9*	9.4	9.8
O=C(NNc1ccc([N+](=O)[O-])cn1)Nc1ccc(N=Nc2ccccc2)cc1	-1.6	3.5	1.2	-9.4	6.9	3.5
CC1(c2nnnn2-c2ccc3c(c2)OCCO3)CCC(=O)N1Cc1cccc(C(F)(F)F)c1 (stereo not given)	.	.	3.6	-19.9	17.3	.
CN(C)CCOc1ccccc1C(C)(C)C	57.4*	-6.2	0.5	2.6	12.9	-20.0
CCOC(=O)C1CCN(c2ncnc3c(C)csc23)CC1	39.8*	6.3	15.4*	17.1	-25.9	-23.3
CN(C)S(=O)(=O)c1cccc(NC(=O)COc2ccccc2C(=O)Nc2ccccc2)c1	41.3*	2.0	1.9	-5.2	8.9	-22.9
CCOC(=O)C1CCCN(C2CC(=O)N(c3cccc(C(F)(F)F)c3)C2=O)C1 (stereo not given)	39.6*	65.1*	0.3	-3.1	17.5	-21.9
O=C(COC(=O)CCC(=O)c1cccs1)NC1CC1	1.5	-2.2	15.5*	-2.2	-4.9	1.6
O=C(CN1CCN(Cc2ccccc2Cl)CC1)N/N=C/C=C/c1ccccc1[N+](=O)[O-]	15.6	-7.1	1.0	27.3*	-12.5	-8.7
CCOc1ccc2nc(N(CCN(CC)CC)C(=O)c3ccc([N+](=O)[O-])cc3)sc2c1	44.2*	-6.7	1.0	-19.3	26.1	-6.3
CN1CCN(c2nc3c(c(=O)[nH]c(=O)n3C)n2CCSc2nc3ccccc3s2)CC1	-4.1	17.6*	-0.3	27.2*	-8.9	-6.9
O=C1Nc2ccccc2C(=O)N2[C@H](c3ccccc3)[C@@H]3C(=O)N(Cc4ccccc4)C(=O)[C@@H]3[C@H]12	-7.8	23.3*	0.5	-1.3	-13.2	9.3
CN(C)CCOC(c1ccc(Cl)cc1)c1ccccn1 (stereo not given)	41.6	-7.7	0.4	0.7	-4.5	-24.4
Cc1cccc(C)c1-n1nnnc1C1(C)CCC(=O)N1Cc1cccs1 (stereo not given)	.	.	0.2	-7.7	-7.0	.
COC(=O)Nc1ccc(S(=O)(=O)N2CCCC(C(=O)N3CCOCC3)C2)cc1 (stereo not given)	-11.2	-1.7	1.3	-11.4	13.0	7.2
CC(=O)c1cccc(NS(=O)(=O)c2ccc(-c3cnc(C4CC4)o3)cc2)c1	32.1*	3.6	16.2*	12.1	0.7	-11.7
CC(C)CN(C(=O)CSc1nc(N)cc(N)n1)C1CCS(=O)(=O)C1 (stereo not given)	-13.9	-1.4	-0.3	-11.9	1.7	4.6
CC(=O)Nc1ccccc1OCC(O)CS(=O)(=O)c1ccc(C(F)(F)F)cn1 (stereo not given)	-3.2	-0.7	2.4	-1.9	5.1	8.7
SMILES	M1 antag	CHRM1 agonist	M1 ag parental	CHO-K1 Ca antag	CHO-K1 Ca PAM	M1 PAM
CCC1CCCCN1CCCNC(=O)CSc1nc2nc(C)c(Cc3ccccc3)c(C)n2n1 (stereo not given)	24.6*	-12.7	0.1	-4.9	20.9	-27.8
Cc1ccc(NC(=O)CN(C)C(=O)C(C)OC(=O)c2ccccc2NCCO)cc1 (stereo not given)	-27.2	2.3	0.3	-2.2	7.8	27.5*
CCCN(Cc1ccc(C)cc1)C(=O)c1ccc(CNS(=O)(=O)c2ccc(C(C)=O)cc2)cc1	-2.4	4.9	-0.4	-5.5	2.8	2.7
O=C1c2[nH]nc(-c3ccccc3O)c2C(c2ccc(F)cc2)N1Cc1ccco1 (stereo not given)	-3.0	1.2	0.9	-8.2	25.6	7.0
Cc1ccc(NC(=O)CN2CCCN(S(=O)(=O)c3ccc(Br)s3)CC2)cc1	15.3	-4.4	-0.1	23.8*	-13.4	-6.9
Cn1c(=O)c2[nH]c(COc3ccc(C(C)(C)C)cc3)nc2n(C)c1=O	38.9*	4.0	13.6	-4.8	-0.2	-14.4
CCN(CC(=O)Nc1cc(Cl)ccc1C)C(=O)C1CCN(c2ncnc3sc(C)c(C)c23)CC1	37.0*	-2.1	5.2	3.9	-11.3	-19.1
CN1CCC(OC(c2ccccc2)c2ccc(Cl)cc2)C1 (stereo not given)	99.5*	-1.1	6.2	-11.9	14.6	-30.7
COCCn1c(C)cc(C(=O)CN2C(=O)NC3(CCCCCC3)C2=O)c1C	-7.3	4.2	0.0	-13.0	-5.7	4.9
Cc1cc(NC(=O)c2cccc(C)c2[N+](=O)[O-])no1	-13.7	-1.6	-0.1	12.5	9.2	22.0
COc1ccc(/C=N/NC(=O)c2nc(-c3ccccc3)n(-c3ccccc3)n2)cc1OC	7.5	-5.3	1.2	24.7*	-9.4	-7.2
COc1ccc(-c2ccc(C(=O)N3CCOCC3)c3occc23)c(C)c1	18.9	1.6	6.1	-2.2	-12.2	-13.3
CCOc1ccc(S(=O)(=O)Nc2ccc(C(=O)NCC(c3ccco3)N(C)C)cc2)cc1 (stereo not given)	31.5*	-5.5	2.1	-1.3	4.1	-19.9
COc1ccc(C(=O)N2CCN=C2c2ccccc2)cc1OC	2.7	-0.3	-0.1	26.2*	-5.6	-8.4
S=C(NCCc1ccccn1)Nc1ccccc1Cl	1.3	-5.3	-0.1	27.0*	-15.7	10.4
O=C(N/C(=C\c1ccccc1)C(=O)N1CCCCC1)c1ccco1	-5.1	-1.9	1.5	-8.3	4.4	5.2
Cc1c(COc2ccc3ccccc3c2)nnn1CC(=O)NS(=O)(=O)c1ccccc1C(F)(F)F	-9.5	-1.8	0.4	-14.2	20.9	14.2
CN(CC1CCCN(CCc2ccccc2F)C1)C(=O)c1cc2ccccc2o1 (stereo not given)	96.0*	-8.9	2.0	-0.8	11.2	-30.7
